Screens: PubChem BioAssay, several laboratories
PolyA inh – blocks polyadenylation in yeast reporter cells; S. cerevisiae SKY197-pL101 polyadenylation reporter, beta-gal luminescence; efflux-impaired pdr1/pdr3 knockout yeast; score 100 = 6 SD above DMSO; activity score, % at 12 µM; 300,000 compounds, 0.02% hits; AID 1875;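 active = lowest replicate activity score at least 50, where 100 means six control SD above control mean; inconclusive = lowest score under 50 but half or more replicates reach 50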;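 note: yeast exposed to compound for 9 h at 30 °C; higher score means more reporter readthrough which indicates perturbed polyadenylation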
CR mimetic SO – caloric restriction mimetics inhibiting age-related superoxide in yeast; 330,000 compounds, 0.18% hits; S. cerevisiae aged cells, superoxide DHE fluorescence; stronger effect = lower value; superoxide response (% of plate mean), % at 10 µM; AID 2690;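 active = superoxide response under a set limit, about three screen SD below normal, cut at about 65% in these data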;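 note: yeast aged for seven days with compound at 30 °C before DHE staining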
Calb FLC – C. albicans growth modulation with fluconazole | C. albicans CaCi-2 (fluconazole-resistant clinical isolate) + fluconazole, Alamar Blue growth, 48 h | growth inhibition, % (concentration not given with the values) | 300,000 compounds, 0.57% hits | AID 1979;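 active = growth inhibition above about 58% in most replicates, limit read from the data, passing the limit was not always enough; inconclusive = exactly half the replicates above a set limit; inactive = most replicates below a set limit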;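 note: all wells also contain fluconazole at 8 µg/ml as a sub-toxic cotreatment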
SKKanGAS inh – SKKanGAS growth inhibition; S. pyogenes SKKanGAS, kanamycin growth, BacTiter-Glo, 6 h; inhibition, % at 7.5 µM; 300,000 compounds, 1.3% hits; AID 1662;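 active = mean replicate score, as percent of positive control median, at least 50; inconclusive = mean below 50 but one replicate at or above 50; inactive = mean and every replicate below 50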;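 note: strain carries kanamycin resistance gene driven by streptokinase promoter and grows in 40 µg/ml kanamycin; loss of luminescence reflects streptokinase promoter inhibition or plain growth inhibition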
Platelet DG rel – platelet dense granule release activity; human platelet-rich plasma, SFLLRN dense granule ATP release, luminescence; inhibition, %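 (compounds screened at 7.5 µM in platelet-rich plasma)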; 300,000 compounds, 0.22% hits; AID 1663;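 active = mean replicate score, as percent of positive control, at or above 50; inconclusive = mean below 50 but at least one replicate at or above 50; inactive = mean and every replicate below 50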
A number is an active result; 0 = inactive; ? = inconclusive; - = no result shown. An excerpt weighted towards active compounds, which were near 2% of everything screened.

SMILES | PolyA inh | CR mimetic SO | Calb FLC | SKKanGAS inh | Platelet DG rel
Cc1cc(C)nc(-n2nc(C)cc2Nc2ccccc2)n1 | 0 | 0 | 0 | 79 | 0
O=C(NCc1ccco1)c1cc2ccc(O)cc2oc1=O | 0 | 0 | 0 | 60 | 70
CC1(C)S[C@@H]2[C@H](NC(=O)COc3ccccc3)C(=O)N2C1C(=O)OCc1cc2ccccc2n1S(=O)(=O)c1ccccc1 (stereo partly specified) | 0 | 0 | 0 | 78 | 0
O=C(NC(=S)N(CCCCO)C1CCCCC1)c1sc2ccccc2c1Cl | 0 | 0 | 0 | 89 | 0
CN1CCN(NC(=O)c2cc(-c3cccc(Cl)c3)nc3ccccc23)CC1 | 0 | 0 | 0 | 0 | 0
O=C(N/N=C/c1ccc(Cl)c([N+](=O)[O-])c1)c1cc(-c2ccc3c4c(cccc24)CC3)n[nH]1 | 0 | 0 | 0 | 0 | 52
O=C(CN(c1ccccc1)S(=O)(=O)c1ccccc1[N+](=O)[O-])Nc1cccnc1 | 0 | 0 | 0 | 0 | 0
CCCN(CC(=O)Nc1ccc(F)c(F)c1F)C(=O)Cc1ccc(S(=O)(=O)N2CCOCC2)s1 | - | 0 | - | - | -
Cc1nc2sccn2c(=O)c1S(=O)(=O)NCc1ccccc1 | 0 | 0 | 0 | 0 | 0
O=Cc1cc(N=Nc2ccccc2Cl)ccc1O | 0 | 0 | 85.6 | 77.9 | 0
CCCSc1ccc2nc(-c3ccccc3)cn2c1 | 0 | 0 | 0 | 0 | 75
CC1Sc2ccc(S(=O)(=O)CCC(=O)NC3CCCC(C)C3C)cc2NC1=O (stereo unspecified) | 0 | 0 | 0 | 0 | 0
Cc1ccc(CS(=O)(=O)c2ncc(Cl)c(C(=O)Nc3ccc(OC(F)F)cc3)n2)cc1 | 0 | 0 | 0 | 54 | 0
COc1ccc(/C=C2\SC(=O)N(CC(=O)NNC(=O)c3ccccc3O)C2=O)cc1OC | 0 | 0 | 105 | 0 | 0
Cc1ccn2c(NC3CCCC3)c(-c3ccccn3)nc2c1 | 0 | 0 | 0 | 91 | 0
COc1ccc(S(=O)(=O)Cc2ccc(C(=O)N3CCN(c4cccc(C)c4C)CC3)o2)cc1 | 0 | 0 | 0 | 0 | 0
Cc1ccccc1NC(=O)Cc1nc(COC(=O)c2ccc(Cl)nc2)cs1 | 0 | 0 | 0 | 0 | 0
COc1cc(-c2nnc(COC(=O)c3nn(CC(C)C)c(=O)c4ccccc34)o2)cc(OC)c1OC | 0 | 0 | 0 | 0 | 0
N/C(=N/OC(=O)c1ccccc1Cl)c1ncc([N+](=O)[O-])s1 | 0 | 0 | 0 | 0 | 0
N#CCSc1nc(-c2ccccc2)c2cc(Cl)ccc2n1 | 0 | 0 | 0 | 0 | 0
Cn1c(N)c(C(=O)COC(=O)CCc2c[nH]c3ccccc23)c(=O)n(C)c1=O | 0 | 0 | 0 | 63 | 0
Cc1ccc(NC(=S)c2nc3ccccc3[nH]2)cc1 | 0 | 0 | 85.5 | 93.1 | 0
COc1ccccc1NC(=O)Nc1nc(CC(=O)N2CCN(c3ccccc3)CC2)cs1 | 0 | 0 | 0 | 0 | 0
CC(C)c1c(C(=O)N/N=C/c2cccc(OCc3ccc(F)cc3)c2)nnn1-c1nonc1N | 0 | 0 | 0 | 87.5 | 0
CCOC(=O)N1CCN(C(=O)c2ccc3c(c2)NC(=O)/C(=C/c2ccccc2)S3)CC1 | 0 | 0 | 0 | 93 | 0
SMILES | PolyA inh | CR mimetic SO | Calb FLC | SKKanGAS inh | Platelet DG rel
O=[N+]([O-])c1ccc(NC2CCCC2)cc1 | 0 | 0 | 0 | 0 | 0
CCC(NC(=S)NC1CCCCC1)c1ccc(C(C)C)cc1 (stereo unspecified) | 0 | 0 | 0 | 65 | 0
N#CC1=C(N)Oc2c(ccc3cccnc23)C1c1cccnc1 (stereo unspecified) | 0 | 0 | 104 | 0 | 0
COc1ccc(N=Cc2cc(Cc3ccccc3Cl)cc([N+](=O)[O-])c2O)cc1OC | 0 | 0 | ? | 0 | 0
CC(C)C[C@H](NC(=O)N1CC(=O)Nc2ccccc21)C(=O)N[C@H](C(=O)O)c1ccccc1 | 0 | 0 | 0 | 63 | 0
Cc1ccc(C)c(OCCC(=O)OC(C)C(=O)Nc2c(C)n(C)n(-c3ccccc3)c2=O)c1 (stereo unspecified) | 0 | 0 | - | 0 | 0
O=C(/C=C/c1ccccc1Cl)c1ccccc(=O)c1O | 0 | 0 | 0 | 90 | 0
O=C(NC(=S)NNC(=O)c1ccco1)c1ccccc1 | 0 | 0 | 0 | 0 | 0
O=C(CC(=O)c1cccc([N+](=O)[O-])c1)Nc1ccccc1Cl | 0 | 0 | 103 | 0 | 0
COc1ccc(/C=c2\s/c(=C\C(=O)C(C)(C)C)[nH]c2=O)cc1O | 0 | 0 | 0 | 0 | 0
Cc1ccccc1-c1noc(-c2ccc(Cl)cc2)n1 | 0 | 0 | 0 | 0 | 0
CC(C)n1c(SCC(=O)NCc2ccco2)nnc1C1CC1 | 0 | 0 | 0 | 0 | 0
COc1ccccc1CN1CN(S(=O)(=O)c2ccccc2)c2nc3ccccc3nc21 | 0 | 0 | 0 | 50 | 0
COc1ccccc1N=C1NC(=O)/C(=C/c2ccc(N(C)C)cc2)S1 | 0 | 0 | 0 | 55.8 | 0
COc1ccc(C(=O)Oc2cc(C)c(CN3CCOCC3)cc2C)cc1OC | 0 | 0 | 0 | 0 | 0
CC1CCCC(NC(=S)NC(=O)c2ccco2)C1C (stereo unspecified) | - | 0 | - | - | -
Cc1cc(/C=N/NC(N)=S)c(C)n1-c1ccc(Cl)cc1 | 0 | 0 | 0 | 0 | 0
CCOC(=O)c1cnc2c(c(C)nn2CC)c1NCCN1CCOCC1 | 0 | 0 | 0 | 0 | 0
CN1CCN(c2ccc(Cl)cc2NC(=O)c2cc(=O)[nH]c3ccccc23)CC1 | - | 0 | - | - | -
O=C(N/N=C/c1ccc2c(c1)OCO2)c1cccs1 | 0 | 0 | 0 | 0 | 0
O=c1[nH]c(NNC(=S)NCc2ccccc2)nc2c1C1(CCCCC1)Cc1ccccc1-2 | 0 | 0 | ? | 101 | 0
Cc1noc(C)c1NC(=O)N(C)C[C@H]1Oc2ccc(NC(=O)Cc3ccccc3)cc2C(=O)N([C@H](C)CO)C[C@@H]1C | - | 0 | - | - | -
Cc1cc(C(F)F)n2nc(C(=O)Nc3cccnc3Cl)nc2n1 | 0 | 0 | 0 | 0 | 0
O=C(CCl)Nc1ccccc1C(=O)Nc1ccc2c(c1)OCO2 | 0 | 0 | 0 | 0 | 55
COc1cccc(/C=N/NC(=O)c2c(C)nc3ccc(Br)cn23)c1O | 0 | 0 | 109 | 66 | 0
SMILES | PolyA inh | CR mimetic SO | Calb FLC | SKKanGAS inh | Platelet DG rel
O=C(/C=C/c1ccccc1)NC(=S)NNC(=O)c1ccco1 | 0 | 0 | 0 | 76 | 0
CCN1C(=O)c2cccc3c(S(=O)(=O)N(C(C)=O)c4ccc(OC(C)=O)cc4)ccc1c23 | - | 0 | - | - | -
O=C(O)CCn1c(=O)c2ccccc2c2ccccc2c1=O | 0 | 0 | 0 | 0 | 0
CNC(=O)COC(=O)c1c2c(nc3ccccc13)CCC2 | 0 | 0 | 110.1 | 0 | 0
COc1ccc(CNC(=O)CN(C(=O)CCC(=O)Nc2nccs2)c2ccc3c(c2)OCO3)cc1 | 0 | 0 | 0 | 0 | 0
FC(F)(F)c1cc(N2CCN(Cc3ccccc3)CC2)c2ccccc2n1 | 0 | 0 | 0 | 50 | 0
C/C(=N\NC(=S)NCCc1ccccc1)c1ccc(Cl)cc1Cl | 0 | 0 | 0 | 91 | 0
